Data on 20 compounds can be found in PubChem BioAssay (EPA / NIEHS).

Records with an inconclusive call do not appear. The source made the active and inactive calls. The calls were made as follows: active = hit-call score of the fitted dose curve at least 0.9, where 1 is the maximum; inconclusive = response in the unintended direction; inactive = score below 0.9.

For test [1], the target named is Estrogen receptor (Homo sapiens) (UniProt P03372). In words: OT_ER_ERaERa_0480: Odyssey Thera (OT) 8-hour HEK293T Protein-Complementation Assay for Estrogen Receptor-alpha/-alpha Homodimer (AID 2283351).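 Also: rise in fluorescence from reassembled reporter fragments on ERα LBD homodimer in nucleus or whole cell.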 An outline of the steps: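 Binding reporter in which dimerisation of ERα LBD (aa 310-547) fusions reconstitutes a fluorescent reporter in HEK293T cells. Compounds incubated 8 h; mean fluorescence intensity increase versus DMSO scored.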
Chain of Estrogen receptor (Homo sapiens) (P03372 whole entry, looked up, the tested form may be a part): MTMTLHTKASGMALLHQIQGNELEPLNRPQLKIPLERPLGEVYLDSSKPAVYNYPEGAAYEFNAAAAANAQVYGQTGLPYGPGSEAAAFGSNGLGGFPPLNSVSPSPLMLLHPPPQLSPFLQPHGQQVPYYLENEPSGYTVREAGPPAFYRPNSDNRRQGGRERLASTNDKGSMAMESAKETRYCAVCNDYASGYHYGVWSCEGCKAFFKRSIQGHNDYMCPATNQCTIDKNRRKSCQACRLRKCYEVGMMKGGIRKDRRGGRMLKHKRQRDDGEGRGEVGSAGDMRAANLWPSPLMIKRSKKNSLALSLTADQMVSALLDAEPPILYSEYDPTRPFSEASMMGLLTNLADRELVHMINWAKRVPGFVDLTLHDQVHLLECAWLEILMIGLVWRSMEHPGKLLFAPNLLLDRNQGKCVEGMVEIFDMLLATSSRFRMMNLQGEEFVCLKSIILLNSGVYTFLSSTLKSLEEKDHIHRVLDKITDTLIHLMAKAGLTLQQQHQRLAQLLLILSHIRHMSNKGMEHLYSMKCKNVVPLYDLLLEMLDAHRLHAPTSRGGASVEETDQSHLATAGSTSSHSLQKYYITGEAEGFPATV

The target in test [2] is T1, Estrogen receptor (Homo sapiens) + Estrogen receptor beta (Homo sapiens) (UniProt P03372+Q92731). The test can be described thus: OT_ER_ERaERb_0480: Odyssey Thera (OT) 8-hour HEK293T Protein-Complementation Assay for Estrogen Receptor-alpha/-beta Heterodimer (AID 2283352). An outline of the steps:
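Increase in mean fluorescence intensity, measured by laser scanning plate cytometry, reported ER-alpha/ER-beta LBD complementation in HEK293T cells after 8 h chemical exposure. DMSO served as baseline; basal signal is low, punctate and cytoplasmic.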

Test [3] has as its target T1, Estrogen receptor (Homo sapiens) + Estrogen receptor beta (Homo sapiens). The test can be described thus: OT_ER_ERaERb_1440: Odyssey Thera (OT) 24-hour HEK293T Protein-Complementation Assay for Estrogen Receptor-alpha/-beta Homodimer (AID 2283356).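 Also: heteromer of ER alpha and ER beta binding domains; hits raise reporter fluorescence and both agonists and antagonists give an increase.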 The gist of the method: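 Heterodimerisation of ERα (aa 310-547) and ERβ (aa 263-489) ligand binding domains was tracked as fluorescence gain in stably transfected HEK293T cells following 24 h dosing, normalised to DMSO controls.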

Test [4] deals with Estrogen receptor beta (Homo sapiens) (UniProt Q92731). The test can be described thus: OT_ER_ERbERb_0480: Odyssey Thera (OT) 8-hour HEK293T Protein-Complementation Assay for Estrogen Receptor-beta/-beta Homodimer (AID 2283357).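 Also: active means signal gain over DMSO baseline.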 An outline of the steps:
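Fluorescence intensity, nuclear for agonists and nuclear plus cytoplasmic for antagonists, was quantified by laser scanning cytometry versus vehicle after 8 h treatment. The cells were HEK293T stably carrying ER beta LBD fragment-complementation partners.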

Test [5] deals with Androgen Receptor/SRC-1 Co-activator, AR (gene 367) (UniProt P10275). In words: OT_AR_ARSRC1_0960: Odyssey Thera (OT) 16-hour HEK293T Protein-Complementation Assay for Androgen Receptor/SRC-1 Co-activator (AID 2283353).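 Also: actives raise the signal above DMSO so potency reflects increased AR and SRC-1 complex.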 An outline of the steps:
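Interaction of AR with SRC-1 was followed by YFP fragment complementation in HEK293T cells after 16 h of dosing. Gain of nuclear-over-cytoplasmic 488 nm fluorescence against DMSO controls defined activity.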

For test [6] the target is unchanged. The test can be described thus: OT_AR_ARSRC1_0480: Odyssey Thera (OT) 8-hour HEK293T Protein-Complementation Assay for Androgen Receptor/SRC-1 Co-activator (AID 2283354).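 Also: hits raise the complementation signal above DMSO so AC50 marks enhancers.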 An outline of the steps:
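HEK293T cells stably expressing AR and SRC-1 fused to Venus YFP fragments, imaged 8 h after dosing. Complementation fluorescence scored as nuclear/cytoplasmic ratio at 488 nm in at least 400 cells per image; gain fitted versus DMSO.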

Another test deals with PGR (gene 5241) (UniProt P06401). In words: NVS_NR_hPR: NovaScreen (NVS) Nuclear Receptor Binding Assay for human Progestron Receptor (PR) (AID 2283360).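 Also: active means loss of bound radioligand signal versus DMSO baseline.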 An outline of the steps: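 Radioligand competition binding on receptor extracted from T47D cells, read by scintillation counting 18 h after dosing. Loss of signal versus DMSO; primary screen in duplicate at 25 uM, actives followed in concentration series.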
Chain of PGR (gene 5241) (P06401 whole entry, looked up): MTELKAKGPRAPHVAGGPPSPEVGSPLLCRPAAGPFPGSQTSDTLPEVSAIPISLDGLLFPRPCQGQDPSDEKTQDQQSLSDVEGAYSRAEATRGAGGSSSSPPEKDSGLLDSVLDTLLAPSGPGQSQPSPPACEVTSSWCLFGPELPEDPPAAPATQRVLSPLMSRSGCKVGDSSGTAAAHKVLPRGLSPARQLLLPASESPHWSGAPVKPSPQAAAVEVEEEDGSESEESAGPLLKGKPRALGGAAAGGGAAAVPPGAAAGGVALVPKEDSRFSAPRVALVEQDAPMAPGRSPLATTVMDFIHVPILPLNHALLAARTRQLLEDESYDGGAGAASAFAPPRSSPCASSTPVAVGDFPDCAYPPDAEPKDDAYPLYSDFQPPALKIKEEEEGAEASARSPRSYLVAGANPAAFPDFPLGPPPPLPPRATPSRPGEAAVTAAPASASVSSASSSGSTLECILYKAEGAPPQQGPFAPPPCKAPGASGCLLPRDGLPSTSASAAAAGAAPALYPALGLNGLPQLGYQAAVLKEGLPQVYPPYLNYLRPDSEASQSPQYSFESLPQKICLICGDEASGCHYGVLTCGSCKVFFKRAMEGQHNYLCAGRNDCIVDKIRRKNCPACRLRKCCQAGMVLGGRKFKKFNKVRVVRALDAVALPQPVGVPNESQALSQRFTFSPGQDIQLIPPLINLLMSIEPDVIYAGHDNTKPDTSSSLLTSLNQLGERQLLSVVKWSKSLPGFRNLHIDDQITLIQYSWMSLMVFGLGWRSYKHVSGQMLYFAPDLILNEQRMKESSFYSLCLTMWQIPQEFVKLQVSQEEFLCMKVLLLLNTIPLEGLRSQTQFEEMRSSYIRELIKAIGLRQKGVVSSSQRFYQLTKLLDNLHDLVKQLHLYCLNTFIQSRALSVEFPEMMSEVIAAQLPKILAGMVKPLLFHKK

The target of test [7] is human Thyroid Receptor Alpha (TRa), THRA (gene 7067) (UniProt P10827). The test can be described thus: NVS_NR_hTRa_Antagonist: NovaScreen (NVS) Nuclear Receptor Binding Assay for human Thyroid Receptor Alpha Antagonism (TRa) (AID 2283362).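 Also: activity is loss of signal relative to DMSO baseline.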 An outline of the steps:
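Chemicals were first screened in duplicate at 25 uM, then actives were retested in concentration series. Binding to the extracted receptor was measured 1 h after dosing by AlphaLISA chemiluminescence, with decreased signal versus DMSO scored as activity.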

For test [8], the target named is Estrogen receptor (Homo sapiens) (UniProt P03372). In words: OT_ER_ERaERa_1440: Odyssey Thera (OT) 24-hour HEK293T Protein-Complementation Assay for Estrogen Receptor-alpha/-alpha Homodimer (AID 2283349).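 Also: hits raise fluorescence above DMSO for agonists and antagonists alike.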 An outline of the steps:
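HEK293T cells stably expressing the human ER alpha ligand-binding domain (aa 310-547) as a homodimer PCA were dosed for 24 hours. Fluorescence intensity was read by laser scanning cytometry, and gain of signal was fitted relative to DMSO vehicle.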

Chain of Estrogen receptor beta (Homo sapiens) (Q92731 whole entry, looked up, the tested form may be a part): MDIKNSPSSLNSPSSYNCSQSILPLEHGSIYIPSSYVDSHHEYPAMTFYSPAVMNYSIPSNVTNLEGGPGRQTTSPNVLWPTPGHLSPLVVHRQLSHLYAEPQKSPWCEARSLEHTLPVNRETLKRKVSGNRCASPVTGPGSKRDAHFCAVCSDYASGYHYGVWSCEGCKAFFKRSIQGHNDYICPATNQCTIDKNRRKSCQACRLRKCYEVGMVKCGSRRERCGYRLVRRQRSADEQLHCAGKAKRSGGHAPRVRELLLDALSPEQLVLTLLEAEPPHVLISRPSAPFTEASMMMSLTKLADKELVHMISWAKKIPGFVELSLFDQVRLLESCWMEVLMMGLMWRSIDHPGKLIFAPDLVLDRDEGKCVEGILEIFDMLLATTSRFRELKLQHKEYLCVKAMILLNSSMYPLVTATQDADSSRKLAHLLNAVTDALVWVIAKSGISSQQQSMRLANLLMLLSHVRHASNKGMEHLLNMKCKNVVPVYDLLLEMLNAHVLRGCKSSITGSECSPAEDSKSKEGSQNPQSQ
Chain of Androgen Receptor/SRC-1 Co-activator, AR (gene 367) (P10275 whole entry, looked up, the tested form may be a part): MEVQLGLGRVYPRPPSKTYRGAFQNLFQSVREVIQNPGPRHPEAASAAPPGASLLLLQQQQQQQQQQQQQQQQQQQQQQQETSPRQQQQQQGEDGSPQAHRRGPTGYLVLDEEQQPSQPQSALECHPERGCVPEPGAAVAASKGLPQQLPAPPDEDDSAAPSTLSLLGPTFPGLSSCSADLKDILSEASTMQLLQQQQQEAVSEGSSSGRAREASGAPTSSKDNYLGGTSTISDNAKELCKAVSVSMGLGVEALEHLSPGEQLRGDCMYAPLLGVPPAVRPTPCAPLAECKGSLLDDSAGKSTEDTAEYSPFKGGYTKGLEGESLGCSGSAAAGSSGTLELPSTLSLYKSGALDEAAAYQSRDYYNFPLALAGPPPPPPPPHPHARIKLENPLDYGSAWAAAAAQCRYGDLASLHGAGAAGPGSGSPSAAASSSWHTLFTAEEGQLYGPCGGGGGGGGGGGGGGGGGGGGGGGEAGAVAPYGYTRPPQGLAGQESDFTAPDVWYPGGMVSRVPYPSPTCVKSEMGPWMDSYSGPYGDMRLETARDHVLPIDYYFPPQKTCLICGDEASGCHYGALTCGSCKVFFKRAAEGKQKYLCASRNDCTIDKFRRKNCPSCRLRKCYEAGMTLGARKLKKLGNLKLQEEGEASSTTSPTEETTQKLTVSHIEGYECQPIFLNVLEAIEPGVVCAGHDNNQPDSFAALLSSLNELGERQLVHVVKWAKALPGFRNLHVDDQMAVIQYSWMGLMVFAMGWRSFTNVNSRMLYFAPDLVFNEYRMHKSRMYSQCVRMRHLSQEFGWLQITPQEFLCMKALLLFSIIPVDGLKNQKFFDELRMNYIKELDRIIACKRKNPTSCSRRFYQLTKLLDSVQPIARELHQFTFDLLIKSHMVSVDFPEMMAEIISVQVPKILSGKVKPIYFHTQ
T1 sequence (P03372 whole entry, looked up, the tested form may be a part): as the sequence (P03372 whole entry, looked up, the tested form may be a part) above
T1 sequence (Q92731 whole entry, looked up, the tested form may be a part): as the sequence (Q92731 whole entry, looked up, the tested form may be a part) above
Chain of human Thyroid Receptor Alpha (TRa), THRA (gene 7067) (P10827 whole entry, looked up): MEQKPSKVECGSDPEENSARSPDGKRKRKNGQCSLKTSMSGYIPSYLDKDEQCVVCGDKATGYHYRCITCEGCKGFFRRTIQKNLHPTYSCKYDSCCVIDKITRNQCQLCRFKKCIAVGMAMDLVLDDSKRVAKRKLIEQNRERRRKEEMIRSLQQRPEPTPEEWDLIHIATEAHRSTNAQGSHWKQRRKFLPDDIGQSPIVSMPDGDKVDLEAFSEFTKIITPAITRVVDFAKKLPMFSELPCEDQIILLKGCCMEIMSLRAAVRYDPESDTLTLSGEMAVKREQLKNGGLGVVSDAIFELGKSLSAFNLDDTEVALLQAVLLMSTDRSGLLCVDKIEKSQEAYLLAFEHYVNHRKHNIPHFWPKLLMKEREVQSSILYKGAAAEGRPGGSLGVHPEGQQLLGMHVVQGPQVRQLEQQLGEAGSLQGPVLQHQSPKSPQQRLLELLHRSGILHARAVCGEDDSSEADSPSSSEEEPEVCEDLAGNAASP

`CC1(C)Cc2cccc(O)c2O1`: the compound was called inactive in [1], in test [2], in test [3] and in [4].
On to `O=c1[nH]c(=O)[nH]c(=O)[nH]1`, for which the result in test [5], in [6] and in test [4] was inactive.
As for `CN(C)N=O`, the compound was called inactive in test [4].
Broadly, the AC50 is the concentration at which the activity in the assay is half-maximal. In the case of `CCCCCCCCc1ccc(O)cc1`, the AC50 in test [4] was 12.2 µM (active).
With `CC(C)c1cccc(C(C)C)c1O`, the compound was classed as inactive in test [1], in test [2], in test [5], in test [6], in test [3] and in [4].
For `N#CCc1ccc(Cl)cc1`, in the test with PGR (gene 5241), the call was inactive.
In the case of `O=C(Nc1ccc2[nH]ccc2c1)c1cc2cc(F)ccc2n1Cc1cccc(F)c1`, the outcome in test [1] was inactive.
Turning to `ClC(Cl)=C(Cl)C(Cl)=C(Cl)Cl`, the call in [1] was inactive.
For the compound `OCc1ccco1`, the compound was classed as inactive in [1], in test [2], in test [3] and in test [4].
On to `CC(=O)c1cc(C(C)(C)C)cc2c1CCC2(C)C`, for which the compound was classed as inactive in test [1].
On to `Cn1sc(Cl)cc1=O`, for which the call in [1], in test [2], in test [3] and in test [4] was inactive.
Take `O=C(O)C(F)(F)C(F)(F)C(F)(F)C(F)(F)C(F)(F)C(F)(F)F`: the compound was called inactive in test [4].
In the case of `CCCCOCCOC(C)=O`, in [1], the call was inactive.
For `Oc1cccc2cccnc12`, in test [4], the compound was called inactive. For the same compound, the AC50 in [7] was 5.52 µM (active).
With `[O-][Cl+2]([O-])O`, the result in [1], in [2] and in test [3] was inactive.
Take `BrCCBr`: the call in test [8], in test [1], in [3] and in test [4] was inactive.
In the case of `COP(=O)(OC)OC`, the result in test [1] and in test [5] was inactive.
Take `Cl/C=C/Cl`: in test [1], the outcome was inactive.
Consider `C=CC#N`, for which the compound was classed as inactive in [1], in test [2], in test [3] and in [4].
Take `Clc1nc(Cl)nc(Cl)n1`: in test [1], the outcome was inactive.
